Many of the other results were omitted from the sample, so hits are more common in it than they were.
Tgondii IFNg: T. gondii growth inhibition under IFN-gamma; Toxoplasma gondii growth in IFN-gamma-treated host cells; stronger effect = lower value; activity change, negative = inhibition, % (test concentration not listed); 69,000 tested, 3.8% active; AID 1259416; in the data active = activity change below about -70%, passing the limit was not always enough;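 also: host cells are HeLa cells infected with Toxoplasma gondii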
* = called active by the depositor; i = inactive.

SMILES | Tgondii IFNg
O=C(Cc1ccncc1)NCC[C@H]1CC[C@H](NS(=O)(=O)c2ccccc2Cl)[C@H](CO)O1 | -2
COc1ccccc1-c1nc(Cn2nnc(-c3nc(-c4ccncc4)no3)c2C)c(C)o1 | -35
COc1cccc(COC2CN(CC(C)C)C(=O)CN(C(=O)C3CC=CCC3)C2)c1 (configuration not stated) | 8
C[C@]12CC[C@@H]3c4ccc(O)cc4CC[C@H]3[C@@H]1CC[C@@H]2O | -84*
CC(C)c1noc(-c2cc(=O)n(CC(=O)Nc3ccccc3Cl)c3ccccc23)n1 | -63
CCCCc1nc(Cl)c(CN2CCN(Cc3cccc(F)c3)CC2)[nH]1 | -4
Cc1ccccc1Cn1c(CN2CCC(C(=O)NCCCN3CCCC3)CC2)cc2ccccc21 | -19
CC(C)(C)C(=O)C(Cc1c(F)cccc1Cl)C(=O)C(C)(C)C | -24
c1ccc(CN2CCN(c3ncnc4ccccc34)CC2)cc1 | -86*
N#CC1(c2ccc(NC(=O)c3cccnc3NCc3ccncc3)cc2)CCCC1 | -72*
Nc1cccc2nc3ccccc3cc12 | -99*
CC(C)COc1ccc(-c2noc(-c3c(O)c4cc(F)ccc4n(C)c3=O)n2)cc1 | 15
CC(C)N(Cc1ccccc1)C(=O)c1cc2cccnc2n(Cc2ccc(F)cc2)c1=O | -96*
CC1Cc2cc(CN(C)C(=O)CCc3ccc4c(c3)n(C)c(=O)n4C)ccc2O1 (configuration not stated) | 0
O=C(O)c1cc(-c2cccc(-n3cccn3)c2)cc(S(=O)(=O)N2CCCC2)c1 | 0
O=C(NCCCOc1ccccc1)c1c(O)cccc1O | 12
CN1CCN2c3ccccc3Cc3ccccc3C2C1 (configuration not stated) | -1
CCc1cc(N2CCN3CCN(C)CC3C2)nc(N2CCOCC2)n1 (configuration not stated) | 9
O=C(Nc1cccc(-c2nc3ccccc3o2)c1)c1ccccc1 | -12
CCOc1ccc(C2c3[nH]c4ccccc4c3CCN2C(=O)c2cccnc2)cc1 (configuration not stated) | 55
COc1ccc(Cl)cc1NC(=O)Nc1ccc(-c2nc(-c3ccccc3)co2)cc1 | 1
COc1ccc(-c2ccnc(-c3cccs3)n2)cc1 | -103*
Nc1ccc(N)c(C(=O)O)c1 | -18
Cc1cc(F)ccc1NC(=O)CNCCCC1CCOC1 (configuration not stated) | -2
O=C(N/N=C\c1cc([N+](=O)[O-])ccc1N1CCOCC1)c1ccccn1 | 3
SMILES | Tgondii IFNg
O=C(NCc1ccc(F)cc1F)c1cc(-c2cnc(N3CCCC3)nc2)cn1CC1CC1 | -103*
CSc1cccc(NC(=O)N2CCC3(CC2)Nc2cc(F)ccc2-n2cccc23)c1 | i
O=C(c1cc2cccnc2n(Cc2ccccc2F)c1=O)N1CCN(c2ccccc2F)CC1 | 36
CCn1c(=O)c(C(=O)Nc2nccs2)c(O)c2ccccc21 | 66
Cc1noc(C)c1NC(=O)Nc1ccc2c(c1)C(=O)N([C@@H](C)CO)C[C@H](C)[C@H](CN(C)S(=O)(=O)c1cccs1)OCCCC[C@H](C)O2 | 312
O=C(c1ccccc1)N1CCc2c([nH]c3ccccc23)C1c1ccc(Cl)cc1 (configuration not stated) | -99*
Cc1cc(CN2CCC3(CC2)CC(Nc2ncccn2)CO3)nn1C (configuration not stated) | -2
CCCc1cc2c(cc1NC(=O)c1cnc(N3CCCC(C)C3)nc1)OCO2 (configuration not stated) | -17
COc1cccc(-c2nc3c(s2)CN(S(=O)(=O)c2ccc(C)c(C)c2)CC3)c1 | -104*
CN(Cc1nccn1Cc1ccccc1)C(=O)C1CC2(CCNCC2)CN1 (configuration not stated) | 56
CCOc1ccccc1NC(=O)c1nc(Nc2ccc(Cl)cc2)c2ccccc2n1 | -64
CC(C)NC(=O)N1CCC(c2cc3c(ncn3C)c(NCc3ccccc3)n2)CC1 | -46
C[C@@H]1CCCCO[C@@H](CN(C)C(=O)c2ccncc2)[C@H](C)CN([C@H](C)CO)C(=O)c2cc(NS(=O)(=O)c3cccs3)ccc2O1 | -20
CCS(=O)(=O)N1CCn2cc(Cn3cccn3)nc2C1 | -3
CC(C)CC(=O)Nc1ccc2oc(-c3ccncc3)nc2c1 | 99
Cc1cnc(N2CCC(O)(c3ccccc3)CC2)nc1N(C)C | -8
CN(C)C(=O)[C@]12CCO[C@H]1CCN(c1ncccn1)C2 | 20
CC(C)NC(=O)N1C[C@@H]2OCCN(c3cnccn3)[C@H]2C1 | -44
Cc1cc(S(=O)(=O)NCc2cc(CC(C)C)no2)ccc1F | 17
Cc1noc(C)c1CC(=O)N1CCCC(c2ccc(-c3ccc(N)nc3)cn2)C1 (configuration not stated) | 23
Cc1cc(C(=O)N2CCc3c([nH]c4ccccc34)C2C)c2cnn(C(C)C)c2n1 (configuration not stated) | -61
CCn1c(C2CCN(C(=O)Cc3ccccn3)CC2)nn(C)c1=O | 1
CCS(=O)(=O)NCCc1csc(-c2cccc(F)c2)n1 | 24
COc1ccc(O)c(N)c1 | 36
Cc1noc(C)c1NC(=O)Nc1ccc2c(c1)C(=O)N([C@H](C)CO)C[C@H](C)[C@H](CN(C)S(=O)(=O)c1cccs1)OCCCC[C@@H](C)O2 | 43
SMILES | Tgondii IFNg
S=C(Nc1ccc(Oc2ccc(Cl)cc2)cc1)Nc1cccc(Cl)c1Cl | -32
Cc1oc(-c2ccccc2)nc1Cc1noc(COc2ccccc2)n1 | -36
COc1ccc(OC)c(NC(=O)c2nnn(Cc3nc(-c4ccccc4OC)oc3C)c2C)c1 | -11
C1CCC(c2nc3c(c(N4CCOC5(CNCCOC5)C4)n2)CNC3)C1 (configuration not stated) | 1
Cc1oc(-c2ccc(NC(=O)c3ccccc3Cl)cc2)nc1Cn1cccn1 | -100*
CCN1CCCC1CNC(=O)c1cc2cc(S(=O)(=O)N(CC)CC)ccc2n1C (configuration not stated) | -16
CN(Cc1ccccn1)C(=O)C1=NOC2(CCN(S(=O)(=O)c3cccc(F)c3)C2)C1 (configuration not stated) | -81*
Cc1nc(CC(NC(=O)Cn2nnc3ccccc32)c2ccc(Cl)cc2)cc(=O)[nH]1 (configuration not stated) | -4
O=C(c1csc(-c2cccnc2)n1)N1CCOC(c2ccc(Cl)cc2)C1 (configuration not stated) | -29
CC1CCN(c2ncnc3c2cnn3CC(=O)Nc2ccc3c(c2)OCCO3)CC1 | 160
COc1ccc(NC(=O)c2cncc(NS(=O)(=O)c3ccc(Br)cc3)c2)c(C)c1 | 16
Cc1ccc(Cl)cc1NC(=O)Cn1ncc2c(N3CCC(C)CC3)ncnc21 | -21
COc1ccc(-c2nc(Cn3nnc(-c4nc(-c5ccc(C(F)(F)F)cc5)no4)c3C)c(C)o2)cc1 | -4
COCC(=O)N1CCO[C@]2(CCC[C@@H]2COCc2ccccn2)C1 | -8
CCOC(=O)C1CCCN(C(=O)c2nc(-c3ccc(Cl)cc3)n3c2CCCCC3)C1 (configuration not stated) | 99
CC(Cc1cccnc1)Nc1nccc(-c2cnn(-c3ccccc3F)c2)n1 (configuration not stated) | -72*
COc1cccc(-c2ccc3c(c2)O[C@@H](CN(C)Cc2cccnc2)[C@H](C)CN([C@H](C)CO)S3(=O)=O)c1 | -64
COc1ccc(Cl)c(CN2CCCC(CNC(C)=O)C2)c1F (configuration not stated) | 15
COCCn1c(COc2ccc(Cl)cc2)nc2ccccc21 | 71
Cc1ccc(C2c3[nH]c4ccccc4c3CCN2C(=O)CCC2CCCC2)cc1 (configuration not stated) | -67
COC(=O)C1=C(C)NC(C)=C(C(=O)O[C@@H]2CCCN(Cc3ccccc3)C2)[C@@H]1c1cccc([N+](=O)[O-])c1 | 32
Cc1ccc(-c2nnc(SCC(=O)c3ccc4c(c3)n(C)c(=O)n4C)n2C)cc1 | -98*
O=C(NCc1ccccc1)c1ccc2snnc2c1 | -2

High-throughput results deposited in PubChem BioAssay by Broad Institute.
